Rows were chosen to be rich in hits. Some 1.1% of all compounds tested hit in one or more screens of this group.
Anesthetic bind: binds horse apoferritin like a general anesthetic. P02791. apoferritin/1-aminoanthracene competitive binding, fluorescence. Potency, µM (doses to about 77.5 µM), hits mostly inhibitors. actives 0.074% (n = 350,000); further: nearly all actives have a fitted effect of over 20% in size
Target sequence (P02791 2-175 limits assumed): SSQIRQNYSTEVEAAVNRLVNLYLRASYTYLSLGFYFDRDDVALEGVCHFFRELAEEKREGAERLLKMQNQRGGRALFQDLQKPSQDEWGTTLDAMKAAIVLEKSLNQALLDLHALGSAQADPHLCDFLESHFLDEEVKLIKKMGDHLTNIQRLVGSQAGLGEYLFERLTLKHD
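Read-out: endpoint 1-AMA fluorescence, excitation 380 nm and emission 535 nm, after compounds sit 10 min at room temperature with 10 uM horse-spleen apoferritin in 50% saturated 1-AMA/PBS. Values come from four-parameter Hill fits.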
GRP78 ERSR act: induces the endoplasmic reticulum stress response in human glioma cells | U87-MG GRP78 promoter luciferase reporter, 16 h | Potency, µM, usual class: activators | actives 0.02% (n = 420,000); further: series mostly up to about 76 µM; nearly all actives have a fitted effect of over 35% in size
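Stably transfected U87-MG glioma cells carrying a GRP78-based luciferase sensor; 16 h compound incubation. Luminescence end-point read 10 min after Bright-Glo addition at room temperature.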
12-LOX inh: inhibitors of human 12S-lipoxygenase ALOX12; Potency, µM (series often up to 108 µM), actives largely listed as inhibitors; P18054; actives 1.1% (n = 580,000); purified 12hLO, xylenol orange hydroperoxide absorbance
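Purified human 12hLO at 150 nM in 25 mM Hepes, 0.01% Triton X-100, pH 7.0, preincubated 15 min at room temperature with compound. Reaction started with 40 uM arachidonic acid, 30 min at room temperature. Hydroperoxide measured by Fe-xylenol orange, 573/405 nm absorbance ratio.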
Chronic BCR inh: inhibitors of chronic active B-cell receptor signaling; actives 0.05% (n = 340,000); ABC-DLBCL IkBa-CBG/CBR reporter, luminescence ratio, 4 h; Potency, µM (doses to about 46.1 µM), most hits filed as inhibitors; AID 493014; active means well fitted inhibition curve with a large enough effect in the signal ratio, with a control signal flat, not every such curve was filed as active; inconclusive means small, poorly fitted or top-dose-only effect, or effect the other way, or a change in a side signal; the % refers to the signal ratio
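Concentration-response series (up to 46 uM) were applied to TMD8 dual-reporter cells for 4 h at 37C with doxycycline. Green/red ratio, after filter-overlap correction, defined %Activity; red signal alone was normalised to basal cells and zero luminescence.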
Numbers stand for hits; n = inactive; u = inconclusive; x = no result shown; ! = not confirmed by another sample; [ ] = remark or other dose. Unless noted, the call rests on the fitted dose curve; in most records, active means well fitted curve in the direction sought with a large enough effect; inconclusive means small, poorly fitted or top-dose-only effect, or another doubt; inactive means no such curve, though single readings can be large; an effect the other way counts as inactive or inconclusive.

SMILES	Anesthetic bind	GRP78 ERSR act	12-LOX inh	Chronic BCR inh
S=C(NCc1ccccc1)Nc1ccc(Sc2ccc(Br)cc2)cc1	x	x	28µM	x
Cc1ccc(S(=O)(=O)N2CCN(Cc3ccccc3C(F)(F)F)CC2)cc1	n	n	1.1µM	n
CC(C)NC(=O)c1onc(CSc2ccc(F)c(F)c2)c1C(=O)O	n	n	31.6µM	u
CC1CN(Cc2c(O)ccc3c2oc(=O)c2ccccc23)CC(C)O1 (configuration not stated)	n	n	5.6µM	n
CCS(=O)(=O)c1cc([N+](=O)[O-])c(Sc2ccccc2NC(C)=O)s1	n	n	14µM	u
CCCC(=O)NC(c1cccs1)c1cc([N+](=O)[O-])c2cccnc2c1O (configuration not stated)	n	n	17.8µM	n
N#C/C(=C/c1ccc(N2CCCCC2)o1)c1cccc(F)c1	u	u	10µM	u
c1ccc(Cn2c(-c3ccco3)nc3nc4ccccc4nc32)cc1	n	n	u	n
O=C1NC(=Nc2ccccc2Cl)S/C1=C\c1cc([N+](=O)[O-])ccc1O	u	n	32µM	u
COc1ccc2cnn(CC(=O)NC3CCCc4c3[nH]c3ccccc43)c(=O)c2c1OC (configuration not stated)	x	x	40µM	x
O=C(COC(=O)C(O)c1ccccc1)NC12CC3CC(CC(C3)C1)C2 (configuration not stated)	11µM	n	n	n
Cc1cc(CNC(=O)c2cccc3c2C(=O)c2ccc(-c4ccc(F)cc4OCc4ccccc4)cc2S3(=O)=O)c(C(F)(F)F)o1	x	n	45µM	n
CC(=O)c1cccc(NC(=O)c2cc(-c3ccco3)nc3ccccc23)c1	n	n	28µM	n
Cc1c(CCOC(=O)C2C3CC4CC(C3)CC2C4)sc[n+]1CC(=O)c1ccc(Br)cc1 (configuration not stated)	u	n	40µM!	n
O=C(C(=O)N1CCCCCC1)c1c[nH]c2ccccc12	n	n	n	u
Cc1ccc(NC(=O)c2cc(-c3ccc(C)o3)nc3ccccc23)cc1	n	n	4.47µM	u
COc1ccc(CN(Cc2ccc(C(=O)O)cc2)C(=S)Nc2ccccc2Cl)cc1OC	n	n	n	u
Cc1ccc(Cn2c(=O)n(CCCC(=O)NCc3ccc4c(c3)OCO4)c(=O)c3ccccc32)cc1	x	x	n	x
O=C(Nc1cccnc1)c1ccccc1O	n	n	n	u
C/C(=N\NC(=S)NCCc1ccccc1)c1ccc(Cl)cc1Cl	n	n	44.7µM	n
Cc1ccc(OCCNC(=O)[C@H]2O[C@@H](n3ccc(N)nc3=O)[C@H](O)[C@@H]2O)cc1C	x	n	u	x
CCc1ccc2n(-c3ccc(OC)cc3)c([S-])c(C(=O)Nc3cc(C)cc(C)c3)[n+]2c1	n	n	n	n
COc1cc(NC(=O)CSCc2ccc(Cl)cc2)c(C(=O)O)cc1OC	n	n	n	n
COc1ccc(CNC(=O)c2cccc(S(=O)(=O)N3CCN(C)CC3)c2)cc1	n	n	n	n
Nc1nc(SCc2ccc(Cl)cc2)ns1	50µM	n	n	n
SMILES	Anesthetic bind	GRP78 ERSR act	12-LOX inh	Chronic BCR inh
COc1ccc(NC(=S)NNc2ccc([N+](=O)[O-])cc2S(=O)(=O)Nc2ccc(C)cc2C)cc1	n	n	22µM	u
S=c1nc(-c2ccc(Cl)cc2)[nH][nH]1	n	u	u	u
COc1ccccc1NS(=O)(=O)c1cc(NC(=O)C(C)(C)C)ccc1N1CCOCC1	x	n	n	n
Cc1cccc(NC(=O)c2ccc(NCC3CCCO3)c([N+](=O)[O-])c2)c1 (configuration not stated)	n	n	n	n
O=C(c1cc(-c2ccccc2)n[nH]1)N1CCc2c(nc3cc[nH]n3c2=O)C1	x	x	n	x
COC(=O)c1cc(NCc2cccc3ccccc23)ccc1N1CCOCC1	x	x	n	x
Cc1ccc(C(O)(C(=O)NN)c2ccc(C)cc2)cc1	x	x	n	x
CC(C)S(=O)(=O)C1=NSC2=NC(=O)/C(=C\c3ccc(-c4ccccc4)o3)C(=N)N21	n	n	25µM	u
Cc1cccc(NC(=O)c2ccc(NCC3CCCO3)c([N+](=O)[O-])c2)n1 (configuration not stated)	28µM	n	n	n
CSc1ccc(/C=N/NC(=O)C2CC2)cc1	x	x	n	x
COc1ccccc1NS(=O)(=O)c1cc(NC(=S)NCCN2CCOCC2)ccc1N1CCOCC1	n	n	50µM	n
Clc1ccc(C2=Nn3c(nnc3-c3cccs3)SC2)cc1	n	n	n	n
O=[N+]([O-])CC(c1ccc(F)cc1)c1c[nH]c2ccccc12 (configuration not stated)	u	n	n	n
O=C(O)c1ccc(Nc2nc(-c3ccc(Cl)cc3)cs2)cc1O	x	x	10µM	x
Cc1nc(C)c(-c2ccc(SCC(=O)Nc3ccccc3F)nn2)s1	22µM	n	n	x
Cc1c(C(=O)OCc2ccccc2)[nH]c2c1C(=O)CC(c1ccc(N(C)C)cc1)C2 (configuration not stated)	n	n	n	x
O=C(O)/C=C/c1ccc(Cl)cc1	x	x	n	x
CCc1nccc(-c2c(-c3ccccc3)ncn2CC(O)c2ccccc2)n1 (configuration not stated)	x	x	n	x
O=C(NNC(=S)NC(=O)c1ccccc1[N+](=O)[O-])c1ccccc1[N+](=O)[O-]	n	n	n	u
O=C(Nc1ccccn1)c1cc(-c2ccco2)nc2ccccc12	x	x	40µM	x
Cc1c(C(=O)O)cccc1-c1ccc(/C=N/Nc2ccc(Br)cc2)o1	n	n	44.7µM	n
Fc1ccc(-n2[nH]nnc2=S)cc1N1CCCC1	n	n	8.9µM	n
COc1cc(/C=N/N2C(=O)CSC2=S)cc(Br)c1O	n	n	u	u
Cc1ccsc1/C=C/C1=Cc2c(sc(N)c2C#N)C(C)(C)C1	x	x	17.8µM	x
c1ccc(-c2cc(-c3ccccc3)[o+]c(-c3ccccc3)c2)cc1	x	x	16µM	x
SMILES	Anesthetic bind	GRP78 ERSR act	12-LOX inh	Chronic BCR inh
COc1ccc2c3c(ccc2c1)C(=O)/C(=C/O)CC3	x	n	25µM	x
CCc1nc2c(NC(=O)Nc3cccc(C(=O)OC)c3)cccn2n1	x	x	71µM	x
O=C(NCC1(COc2cnccn2)C[C@@H](O)[C@@H](O)C1)Nc1cccnc1 (some centres not stated)	x	x	25µM	x
Cc1csc(CNc2ncnc3ccc(-c4ccc5c(c4)OCO5)cc23)c1	x	n	u	n
Cc1ccc(CN2CCC(CNC(=O)Nc3cccc(C)c3C)C2)cc1 (configuration not stated)	n	n	n	x
O=C1CC(NNc2ccccc2)C(=O)N1c1ccc(N2CCCCC2)cc1 (configuration not stated)	u	n	6.3µM	n
O=c1c2ccccc2nnn1Cc1ccccc1	u	n	n	u
CCOc1ccc(S(=O)(=O)N2CCCCC2)cc1NC(=O)Cc1cc(OC)c(OC)c(OC)c1	x	n	n	x
CCOc1cc(N2CCOCC2)c(OCC)cc1NC(C)C(=O)N1CCN(CC)CC1 (configuration not stated)	n	n	3.16µM	n
CC(Sc1ncnc2nc[nH]c12)C(=O)NCc1ccc(Cl)cc1 (configuration not stated)	x	x	n	x
NC(=O)COc1cc(OCC(N)=O)c(Cl)cc1Cl	x	x	n	x
NC(=NCCc1c[nH]c2ccccc12)NC(=O)c1ccc(Cl)cc1	n	n	40µM	n
COc1ccc(OCCCOc2ccc(Cl)cc2/C=N/NC(N)=O)cc1	x	x	n	x
Clc1nssc1=Nc1nncs1	x	n	4.5µM	u
O=C(NCCCN1CCc2ccccc2C1)c1ccccc1C(F)(F)F	x	x	n	x
CONC(=O)COc1ccc(C#N)cc1	x	x	n	x
Clc1ccc(-c2csc(NC3CC3)n2)cc1	x	x	8.9µM	x
CC(=C\c1ccccc1)/C=C1/SC(=S)N(C(C(=O)O)C(C)C)C1=O (configuration not stated)	u	n	44.7µM	u
